Drawing on PubChem BioAssay (EPA / NIEHS), this text covers outcome and AC50 for 28 molecules.

One may read the AC50 as the midpoint of the concentration-response curve, whichever way the signal moves.

Where “and” joins values, the source holds several entries; their conditions need not be identical. Identical values can stand only once. Inconclusive results are not listed. Calls of active or inactive are those of the source. How the source made its calls: active means hit-call score of the fitted dose curve at least 0.9, where 1 is the maximum; inconclusive means response in the unintended direction; inactive means score below 0.9.

Chain of Protein deacetylase HDAC6 (Homo sapiens) (Q9UBN7 whole entry, looked up): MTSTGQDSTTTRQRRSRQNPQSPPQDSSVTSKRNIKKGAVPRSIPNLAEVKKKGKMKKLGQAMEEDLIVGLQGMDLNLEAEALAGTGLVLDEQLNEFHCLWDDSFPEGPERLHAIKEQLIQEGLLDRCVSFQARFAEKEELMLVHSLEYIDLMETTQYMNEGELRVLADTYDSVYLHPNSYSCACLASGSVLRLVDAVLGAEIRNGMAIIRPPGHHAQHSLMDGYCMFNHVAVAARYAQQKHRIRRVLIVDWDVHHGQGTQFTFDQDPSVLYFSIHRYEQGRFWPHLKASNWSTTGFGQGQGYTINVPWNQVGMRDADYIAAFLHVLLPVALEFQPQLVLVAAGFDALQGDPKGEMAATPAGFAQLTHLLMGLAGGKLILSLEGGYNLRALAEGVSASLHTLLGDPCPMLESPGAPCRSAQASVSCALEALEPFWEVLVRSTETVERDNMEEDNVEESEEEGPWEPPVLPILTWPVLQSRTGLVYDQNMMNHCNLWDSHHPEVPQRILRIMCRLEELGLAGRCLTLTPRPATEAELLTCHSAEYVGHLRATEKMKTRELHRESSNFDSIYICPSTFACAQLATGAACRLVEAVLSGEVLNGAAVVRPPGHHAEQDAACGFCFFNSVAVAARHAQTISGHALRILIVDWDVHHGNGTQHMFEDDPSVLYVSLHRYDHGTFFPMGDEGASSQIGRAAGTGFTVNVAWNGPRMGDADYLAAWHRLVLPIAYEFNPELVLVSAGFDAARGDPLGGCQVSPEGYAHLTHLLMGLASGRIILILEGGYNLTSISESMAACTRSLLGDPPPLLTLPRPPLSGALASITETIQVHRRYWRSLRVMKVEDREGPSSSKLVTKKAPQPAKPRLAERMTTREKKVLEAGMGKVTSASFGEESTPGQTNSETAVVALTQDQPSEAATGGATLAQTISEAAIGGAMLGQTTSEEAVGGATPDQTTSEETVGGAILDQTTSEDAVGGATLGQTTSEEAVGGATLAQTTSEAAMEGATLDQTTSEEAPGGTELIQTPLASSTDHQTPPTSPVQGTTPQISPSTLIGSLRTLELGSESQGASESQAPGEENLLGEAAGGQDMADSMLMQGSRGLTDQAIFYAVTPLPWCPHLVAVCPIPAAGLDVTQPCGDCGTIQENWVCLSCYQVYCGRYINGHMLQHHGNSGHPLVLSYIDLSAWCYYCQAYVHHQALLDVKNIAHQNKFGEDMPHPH

For the test, the target named is Protein deacetylase HDAC6 (Homo sapiens) (UniProt Q9UBN7). Kind of test: NVS_ENZ_hHDAC6: NovaScreen (NVS) Enzymatic Assay for human Histone Deacetylase 6 (HDAC6) (AID 2283164). How it is done:
NVS_ENZ_hHDAC6 is a biochemical, single-readout assay that uses extracted gene-proteins in a cell-free assay. Measurements were taken 1 hour after chemical dosing in a 384-well plate.NVS_ENZ_hHDAC6 is one of one assay component(s) measured or calculated from the NVS_ENZ_hHDAC6 assay. It is designed to make measurements of enzyme activity, a form of enzyme reporter, as detected with fluorescence intensity signals by Fluorescence and electrophoretic mobility shift technology.Data from the assay component NVS_ENZ_hHDAC6 was analyzed into 1 assay endpoint. This assay endpoint, NVS_ENZ_hHDAC6, was analyzed in the positive analysis fitting direction relative to DMSO as the negative control and baseline of activity. Using a type of enzyme reporter, loss-of-signal activity can be used to understand changes in the enzymatic activity as they relate to the gene HDAC6. Furthermore, this assay endpoint can be referred to as a primary readout, because this assay has produced multiple assay endpoints where this one serves a enzymatic activity function. To generalize the intended target to other relatable targets, this assay endpoint is annotated to the hydrolase intended target family, where the subfamily is histone deacetylase.
Binding assays used specific radioligands (tritiated, iodinated) with non-radioactive competitive displacement ligands in agonist or antagonist protocols (as indicated) and various reference compounds and inhibitors to titrate specific binding to receptors and transporters. Most enzyme assays (CYPs, kinases, phosphatases, proteases, HDACs) used recombinant protein and specific substrates (fluorescence mostly, some colorimetric and radioactive) and inhibitors, followed by a biochemical separation of substrate and product. All assays for the biochemical HTS were initially run in duplicate at a single concentration (10 uM for CYP450 assays and 25 uM for all others). Assay-chemical combinations meeting a pre-defined threshold (e.g., 30% inhibition and other criteria defined below) were then run in singleton concentration-response format with maximum concentration of 20 uM for CYPs and 50 uM for all others. Each assay was run with positive and negative controls, and concurrent controls on every plate. The follow-up (secondary) screen tested active chemical-pairs in concentration series, as well as a few additional assays not tested in the primary screen, some selected negative inactives, and several cases re-run in the concentration series for confirmatory purposes.
As for `CCCCCCC(=O)O`, the molecule was classed as inactive. On to `Nc1cccc2c(N)cccc12`, for which the call was inactive. In the case of `NCCO`, the molecule was called inactive. For the molecule `N#CSCSc1nc2ccccc2s1`, the AC50 was 25 µM (active). On to `CC(CO)OC(C)CO` (stereo not drawn) (tested in a mixture with another compound), for which the call was inactive. Still for that read-out and setting: next, `CC(C)CCCCCCc1ccc(O)cc1`: “inactive”; `Cc1ccc(N)cc1O`: “inactive”; `On1ccccc1=S`: “inactive”. The same measure, in the same setting: next, `CCCCCCCCCCCCc1ccccc1`: “inactive”. Turning to `CSc1ccc(Oc2ccc(S(N)(=O)=O)cc2CN(C)C)cc1C`, the result was inactive. For `NC(=O)NO`, the result was inactive. Take `CCCCCCCC/C=C\CCCCCCCC(=O)OC[C@@H](O)[C@H]1OC[C@H](O)[C@H]1O`: the result was inactive. On to `C#C[C@]1(O)CC[C@H]2[C@@H]3CCC4=CC(=O)CC[C@@H]4[C@H]3CC[C@@]21C`, for which the outcome was inactive. Take `Cc1[nH]cnc1C[C@H]1CCc2c(C)c3ccccc3n2C1=O`: the result was inactive. As for `S=C(S)NCCNC(=S)S.[Mn+2].[S-]C([S-])=NCCN=C([S-])[S-].[Zn+2]`, the AC50 is 233 nM (active) and 815 nM (active). Take `O=C1c2ccccc2C(=O)N1CCc1noc(-c2ccc(CN3CCCCCC3)s2)n1`: the molecule was called inactive. Turning to `CCCc1cc(=O)[nH]c(=S)[nH]1`, the call was inactive. For `Cc1ncc([C@@H](CCCCCCc2ccc3c(n2)NCCC3)CC(=O)O)cn1`, the half-maximal activity concentration (AC50) is 14.9 µM (active). Regarding `CCCC(CCC)C(=O)O`, the molecule was called inactive.

Take `O=c1[nH]cnc2c1ncn2[C@H]1CC[C@@H](CO)O1`: the molecule was called inactive.

Consider `Cn1c(=O)cc(Oc2ccc(F)cc2F)c2cnc(NCC(C)(C)O)nc21`, for which the result was inactive. Consider `CC(=O)[C@H]1CC[C@H]2[C@@H]3CCC4=CC(=O)CC[C@]4(C)[C@H]3CC[C@]12C`, for which the result was inactive. Consider `CC(N)=O`, for which the call was inactive. `CCN(CC)CCOc1ccc(C(=C(Cl)c2ccccc2)c2ccccc2)cc1`: the call was inactive. For `Cc1occc(=O)c1O`, the molecule was called inactive. On the same count and under the same terms, next, `C1CCC(SSC2CCCCC2)CC1`: “inactive”; `CC[C@H](C)C(=O)O[C@H]1C[C@@H](C)C=C2C=C[C@H](C)[C@H](CC[C@@H]3C[C@@H](O)CC(=O)O3)[C@H]21`: “inactive”; `CCc1ccc(O)c(C(C)(C)C)c1`: “inactive”.
